For 108 sequences, z-score results are on record in PubChem BioAssay AID1508600 (Functional Genomics Laboratory (NCATS/FGL), 2020).

Among all 53,000 sequences or so, about 3,700 (7%) were called active.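 How the source made its calls: active means gene knockdowns whose robust z-score for IL-1 alpha signal is at least 2 or at most -2, so actives lie on both sides; inactive means the rest.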 This excerpt belongs to a sample that is enriched for actives.

This experiment can be described thus: Components of the Cytosolic LPS Sensing Pathway: Gene Identification via Genome-wide siRNA Screen.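 Further: robust z of the log signal after scaling to non-targeting control siRNA wells of the plate.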 As to conditions: RAW264.7 macrophages, IL-1a HTRF, actives lie on both sides, screened at 100 nM (by protocol), cells primed 5 h with Pam3CSK4 first. The essentials: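 Supernatant IL-1a by HTRF from RAW264.7 cells primed with Pam3CSK4 (5 hours) and transfected with LipidA (24 hour) after 48h siRNA knockdown at 100 nM; cell viability checked with CellTiter-Glo.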
(In TR-FRET formats the signal depends on donor and acceptor labels being close together.)
Regarding GGUGUCAGCUUACCAUUCATT against Triap1, the z-score is -0.329 (inactive). Consider GGACAGAGAUCAAUAUUAATT against Rxfp3, for which the z-score was -0.0718 (inactive). As for GGCUGAAGUUACUUUGGAUTT against Nup98, the z-score was -2.03 (active). Under CGUUCUCUUGAAAUAAGCCTT against Pogk stands -0.147 (inactive).

Regarding GGUUGAUGAAAAAACUGUATT against Itsn2, the z-score is 0.755 (inactive). Consider GGUCAUAAGAAGCUCAAGATT against Serpinb9d, for which the z-score is 0.268 (inactive).

Regarding GGAGUUUACAGAAAUUAUCTT against Pecam1, the z-score is 0.214 (inactive). Turning to GGAUCUUUGCUACAAAAACTT against Fhl5, the z-score was 0.48 (inactive).

Regarding GGUAUUCUUGGAAGGAGGGTT against Prss22, the z-score was 0.153 (inactive). On to CGUAUUCCAUGGUUUCCUATT against Whrn, for which the z-score is 0.111 (inactive). Under GCAGUUAACUACGUUGCAATT against Zranb2 stands -0.44 (inactive). The same measure for GGGACUGAAAUCUAUUUUGTT against Zfp217: 2.16 (active); for CCCACCACUAUUUAUAUGATT against Dlg2: -0.17 (inactive); for GGCUGAUGGAAGAAUAUGATT against Actn2: -2.2 (active).

With CGCCCAAAUUGACUAUUUGTT against Fam214b, the z-score was 0.351 (inactive).

As for “GGCUUCAAACACUUCCUUGTT against Sh2d4b”, the z-score is 0.818 (inactive). The same measure for GGUCACGAUUCUGUCAGACTT against Ctnnal1: 3.57 (active); for GGUGUAAGAACUUCAAGUUTT against Tlr9: 0.199 (inactive). As to GCUGUUUGAAGCUGAUACCTT against Fads3, the z-score was -0.0526 (inactive). Under “CCAUCUACAAGUGUCCUUATT against Zfp276” stands -0.632 (inactive); under GGUUGGUGAACUUGGAGGUTT against Hspa1a, 1.41 (inactive); under GGAGGUAGAAAUAAAUACUTT against Sva, 2.01 (active).

Turning to GGUCAAUGCUACUAAUGAATT against Ankrd61, the z-score was 0.661 (inactive).

Turning to GGAAAGAUCUACGAGAUCUTT against Unc5a, the z-score was 1.04 (inactive). The same measure for GGUAAUCAGUAGUGACUUATT against Mkln1: 0.229 (inactive); for CCUGCUUAGGACCAUCGACTT against Lrrn2: -0.0914 (inactive). Regarding GGUCUUUGUACAUCAAUGUTT against Zfp677, the z-score is -0.241 (inactive). The same measure for GGCUGAAAUAAAACAAGAATT against Use1: -0.778 (inactive); for GGAACCUACUUGUUACCUUTT against Nlrp5: 0.731 (inactive). Turning to GGAGCCCAAAAAGAAGAAATT against Mrpl48, the z-score was 0.43 (inactive). GGAUCAUCACUACUACAAUTT against 4932415M13Rik: the z-score was 2.37 (active). For the sequence GGUGGAGAAACAAAUUAGUTT against Rab9, the z-score was 1.47 (inactive). With GGCAGAAAGAAAUUGAGAATT against Trim42, the z-score is -0.655 (inactive). The same measure for GGAUCAGCUGUUGCCAGAGTT against Zfp384: 0.806 (inactive); for GGAAACAGGAAACAAUCUATT against Ccdc69: 0.609 (inactive). Under GCUACUGGUUGGGUUGAAGTT against Tbcd stands 1.47 (inactive); under CCCUCAACUUUCAGAUCAGTT against Naa10, 2.81 (active). GGUCAACAGUUACAUCGAGTT against Vps33a: the z-score was 0.273 (inactive). As to GGAAGUAGAUUUGAAGUUGTT against Btbd35f1, the z-score was 0.256 (inactive). As to GGCAACAGUGCAUUCAAGUTT against Nptx2, the z-score is 3.39 (active). The same measure for GCUCUCUCUCAUUGAUCUCTT against Olfr697: -1.63 (inactive); for GGAGUGUGCCCUGAAAGAUTT against Psrc1: -0.215 (inactive). Take GGAAAUAAAGUGAGUUUUGTT against Etaa1: the z-score is 4.95 (active). For GGUUGUUGGAAAAAUAGAUTT against Tmem175, the z-score was -0.0383 (inactive).

In the case of GGCACCUAUGAGGUUCUAUTT against Sec16b, the z-score was -0.615 (inactive). For GGUAUAUCGCCUAAUCACUTT against Chd6, the z-score is -0.885 (inactive).

For GGACUUGAGUCAGCUCAUCTT against Fastk, the z-score was -1.38 (inactive).

Take GGAGUUCAAUCCAACAAAATT against Atxn2l: the z-score is -1.4 (inactive). Take GGAAAGAAGAUCGAUUACATT against Atp11c: the z-score is 2.22 (active). On to GGAGCAUCUCUCCAGAUUGTT against Igsf9, for which the z-score is 0.567 (inactive). Regarding GGCUUUCAAGACACUUCUUTT against Ccl6, the z-score was -1.6 (inactive). Turning to CCCUGUAUAUAUGAUGACATT against Ldhd, the z-score is -1.83 (inactive). Take CCUCCUACUGUUUAAUGUUTT against Exd2: the z-score was 2.47 (active).

As to GGUGCAUGACCUGACAAAGTT against Fermt3, the z-score is 2.5 (active). Under GCCACUACUAAUAGCAUGUTT against 5330438I03Rik stands -1.68 (inactive). As for GGUCAUGCACACUCGAAAUTT against Mrpl54, the z-score was 0.831 (inactive). For the sequence CCCUCGGUGCCUAAUAAAUTT against Hsd17b10, the z-score was -0.0731 (inactive). Under CCAGUUAAAAAGGUUCCAATT against Ccdc169 stands 1.46 (inactive). The same measure for GGGAUACUCCAGACAAGGUTT against Usp17ld: 0.142 (inactive); for GGCUUUGUAGCGAUAACAATT against D930030D11Rik: -0.936 (inactive); for CAGCAUCUUUGAUUGUCUGTT against Tssc4: 2.15 (active). For CCUCUUAAACAUGUCCUAGTT against Atp6v0a2, the z-score was -1.04 (inactive). The same measure for GCUCAACUUACGUUCACUCTT against Vps72: -2.53 (active). Under GGUUCAGCUUUUCAUCAGUTT against Cops3 stands 1.37 (inactive).

Regarding GCUGAAGCAUACAUUUGUGTT against Tas2r137, the z-score was -0.226 (inactive). Consider GGCAAUACGUGAAGAAAAATT against Baz1a, for which the z-score is -0.493 (inactive). The same measure for GGGAUUUUAUCAUACAAACTT against Ppil4: 0.774 (inactive); for CCUAUUGAAAAGCCAAACUTT against Lypd11: -0.651 (inactive). On to GGAAUGGGAUUACACCUACTT against Mymk, for which the z-score is 2.67 (active).

For the sequence GGUCAUCAGAAUGUGAAAATT against Zfp354a, the z-score is 0.232 (inactive). AGAAUCUUUAAAGGAAGUCTT against Olfr325: the z-score was 0.229 (inactive). Under GCUCAAACACUUACACACUTT against Alcam stands -0.616 (inactive); under CCAAAUGACUUUGGUCCUATT against Vax2, 0.576 (inactive); under GGUGUUUGAGUCAACAGACTT against Oard1, -2.1 (active). For the sequence GCUUUUUUAUGCAUUCCAATT against Rock1, the z-score is 0.575 (inactive). GGAACGAAGUCUGAAACACTT against A730018C14Rik: the z-score was -1.89 (inactive). Take GGUGAACUUUACCUUCAACTT against Mov10: the z-score is 0.867 (inactive). CCGAGUCUUGAACUAGGCATT against Six2: the z-score was -2.01 (active).

On to “GCUAAGGACUCAGCAAAACTT against Coq5”, for which the z-score is 0.733 (inactive). Regarding GGCCCAGCAGACAACUUUATT against Sgca, the z-score is 0.797 (inactive). In the case of GCGCAAUGAACGGUUCUACTT against Prepl, the z-score was 3.96 (active). Under GCCAGUACUCUGCUUGUGATT against Naif1 stands -1.64 (inactive). For the sequence CCCUUAUUGAUUCUUCAAGTT against Ngp, the z-score was 0.342 (inactive). For GGAAAACUCAAAGUGCUGATT against Paqr7, the z-score was 0.512 (inactive).

Turning to GGACAACAAGAUCAGGACCTT against Akap4, the z-score was 0.535 (inactive). As for GGUCACCAGUACCUAUGGATT against Bricd5, the z-score is -2.17 (active).

GGUGUAUUUUUUCACUGUUTT against Olfr339: the z-score is -1.52 (inactive). Under GGACUUCUCUGGGACUUCATT against Syt9 stands 0.406 (inactive); under GGAGAAAGUCAAGAUCAAATT against Gpr4, 2.12 (active); under GGUCAAGUGUAACAAAGAATT against Bcorl1, -0.417 (inactive). On to GGAAAGUUUGCACUGUAAATT against Tiam2, for which the z-score was -0.207 (inactive). Under GGUACAUCUAUUUCUUGUUTT against Ncam2 stands -1.2 (inactive). Take GGCGGUCAAGUGAGGUUCUTT against Hhex: the z-score was 3.62 (active). GGUACUAAAUCAAACAUCCTT against Angpt1: the z-score was 0.578 (inactive). GGUCUACUGGCGUAAUUACTT against Vsig4: the z-score is -0.365 (inactive). As to GGUACGAAGAAGACAAAAATT against Tnfsf9, the z-score was -0.0411 (inactive). In the case of CGGACUUACCAAAAGCGCATT against Lss, the z-score is 3.16 (active).

With GGUUGAAUCCUAAGAAUGUTT against Edc3, the z-score is 0.39 (inactive).

As to GGCCAGUGGGAAGUGAAGATT against Sec13, the z-score was 0.124 (inactive). GAAAUUUCCUAGAUGACUCTT against Vmn1r199: the z-score is -0.447 (inactive). Under GGUCAUCAAUGCCACAGCUTT against Lpo stands -2.24 (active); under GGAUAUGUUUGGUUAUUUCTT against Acbd4, -0.0997 (inactive); under GGCUCCAUAUGGAAUGCAGTT against Ets2, 0.571 (inactive). Under CCCAAGAAGUUUUAUUCUGTT against Zbbx stands -0.221 (inactive). For GGUGACACUCAAGGUGUCATT against Ldlrap1, the z-score is 2.23 (active). As for GGACAUCAAAGAAAAGUCATT against Gpr171, the z-score was 0.955 (inactive). For GGAAGACAUACUGUUGAAATT against Mettl23, the z-score is -0.147 (inactive).

For the sequence GCUUGCUAAGAUUGAGUAUTT against Cerkl, the z-score is -0.928 (inactive).
